This passage reports log2 fold change growth results from PubChem BioAssay AID1259336 (Sattelle Laboratory, UCL Respiratory, Division of Medicine, …, 2017).

Molecules are shown by their SMILES. Activity calls are given as the source filed them. No stated cut-off is given here; in the data, active means log2 fold change growth below about -1.8; inactive means the rest.

A short description of the assay: anthelmintic activity against nematode growth – whole organism, log2 fold change (AID 1259336).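 Further: growth scored by imaging after five days at 20 °C.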 The settings on record: C. elegans growth, anthelmintic screen; hits give low values.
For the compound `c1cc(C2=NCCN2)cc(-c2cc(-c3ccc(C4=NCCN4)cc3)no2)c1`, the log2 fold change growth was 0.193 (inactive).

On to `CS(=O)(=O)N1CCC(CCn2nc(Cc3cccc4ccccc34)c3c(N)ncnc32)CC1`, for which the log2 fold change growth was -1.16 (inactive).

In the case of `COc1cc(CN2CCC3(C=Cc4ccccc43)CC2)cc2c1OCO2`, the log2 fold change growth is -0.677 (inactive).

Turning to `O=C(Nc1nc(-c2ccccn2)cs1)C1CC1c1ccccc1F` (centres undefined), the log2 fold change growth was -2.09 (active).

As for `COc1cccc(-n2nnnc2S(=O)(=O)Cc2ccccc2)c1`, the log2 fold change growth was 0.034 (inactive).

Turning to `CC(C)(C)n1nc(Cc2cccc3ccccc23)c2c(N)ncnc21`, the log2 fold change growth is -0.527 (inactive).

As to `COc1nc2ccc(Br)cc2cc1[C@@H](c1ccccc1)[C@@](O)(CCN(C)C)c1cccc2ccccc12`, the log2 fold change growth was 0.248 (inactive).

As to `CCN(CC)CCCN1CCN(C(=O)c2cccc(-c3noc(C(F)(F)F)n3)c2)CC1`, the log2 fold change growth was -0.0333 (inactive).

`Cc1cnc(N2CCN[C@@H](Cc3ccccc3)C2)nc1Oc1ccc(-n2ccnc2)cc1`: the log2 fold change growth is 0.245 (inactive).

Consider `NC[C@@H](c1cccs1)S(=O)(=O)c1ccccc1`, for which the log2 fold change growth is 0.289 (inactive).

As to `CCc1cc(=O)n(C)c(S[C@@H](C)C(=O)Nc2ccc(F)cc2)n1`, the log2 fold change growth was -0.417 (inactive).

For `COc1ccc(CCN2CCC(NCc3cccc(N(C)C)c3)CC2)cc1`, the log2 fold change growth is 0.27 (inactive).

For `CCOc1ccc(-c2nc(NC(=O)CS(=O)(=O)c3ccccc3)sc2C)cc1`, the log2 fold change growth was -1.31 (inactive).

As to `COc1ccc(S(=O)(=O)Nc2ccc(CN3CCN(C(=O)c4cccc(C#N)c4)CC3)cc2)cc1`, the log2 fold change growth is 0.00585 (inactive).

Regarding `c1cncc(NCc2ccc(-c3cc4ccncc4cc3OC3CCNCC3)s2)c1`, the log2 fold change growth was 0.376 (inactive).

Turning to `COc1cccn2c(C(=O)N3CCCCC3)c(C(F)(F)F)nc12`, the log2 fold change growth was 0.258 (inactive).

With `CCC(=O)Nc1ccccc1C(=O)Nc1ccccn1`, the log2 fold change growth was 0.194 (inactive).

Take `CN1CCN(c2cc(-c3ccc(F)cc3)nc(-c3ccncc3)n2)CC1`: the log2 fold change growth was -1.96 (active).

With `CC(=O)NC[C@H]1CN(c2ccc(-c3ccc(CO)cc3)c(F)c2)C(=O)O1`, the log2 fold change growth is 0.592 (inactive).

For `CS(=O)(=O)Cc1nc2ccccc2oc1=O`, the log2 fold change growth was -0.133 (inactive).

Turning to `O=C(Nc1cnc2ccccc2c1)c1cccc(-n2cnnn2)c1`, the log2 fold change growth is 0.489 (inactive).

For the compound `OCc1ccc(-c2cncc(Nc3cccc(Cl)c3)c2)cc1`, the log2 fold change growth is -0.873 (inactive).

For `C[C@@H](c1cc(Cl)cc(Cl)c1)N(C)c1ncc2c(N)nc(N)nc2n1`, the log2 fold change growth was -0.371 (inactive).

In the case of `O=C(NCCN1CCCC1)c1cc(NCCN2CCOCC2)nc2ccc(Cl)cc12`, the log2 fold change growth is 0.29 (inactive).

In the case of `O=C(Nc1ccc(N2CCNCC2)cc1)c1ccn2ncc(-c3cccc(Cl)c3)c2n1`, the log2 fold change growth is -0.0705 (inactive).

`O=C([C@H](Cc1c[nH]c2ccccc12)NS(=O)(=O)c1ccc(Cl)cc1)N1CCCCC1`: the log2 fold change growth is -0.129 (inactive).

For `Cc1cc2ccccc2n1CC(=O)N1C[C@@H](C(=O)N2CCCCC2)Oc2ccccc21`, the log2 fold change growth is 0.0798 (inactive).

In the case of `CC(=O)Nc1ccc(-c2noc(C[C@H]3CCCN(Cc4cccc(F)c4C)C3)n2)cc1`, the log2 fold change growth is 0.251 (inactive).

Consider `O[C@@H](c1cc(C(F)(F)F)nc2c(C(F)(F)F)cccc12)[C@H]1CCCCN1`, for which the log2 fold change growth was -0.189 (inactive).

Take `CC(=O)Nc1ccc(NC(=O)c2cc(-c3cc(Cl)ccc3O)n[nH]2)cc1`: the log2 fold change growth was 0.254 (inactive).

Regarding `Cc1cc(NCCc2ccccc2)nc(/N=C(\N)Nc2ccc(Cl)cc2)n1`, the log2 fold change growth is 0.186 (inactive).

As to `COc1ccc(-c2nc(-c3cccc(NC(=O)Cc4ccc(F)cc4)c3)no2)cc1OC`, the log2 fold change growth was -0.107 (inactive).

On to `O=C(NC1CC1)c1ccc(N2CCOc3ccc(Cl)cc32)s1`, for which the log2 fold change growth is -0.614 (inactive).

In the case of `Cc1ccccc1C(=O)N1NC(=Nc2ccccc2)SC1(C)C`, the log2 fold change growth was -0.306 (inactive).

Consider `CN1CCCC1CCO[C@](C)(c1ccccc1)c1ccc(Cl)cc1` (some centres undefined), for which the log2 fold change growth was 0.213 (inactive).

Take `O=S(=O)(c1ccc(Cl)cc1)N1CCN(C(=S)NCc2ccco2)CC1`: the log2 fold change growth was -0.203 (inactive).

Consider `Cc1noc(C)c1C(=O)N1CCC[C@H](c2[nH]c3c(C)cccc3c2-c2ccncc2)C1`, for which the log2 fold change growth is -0.149 (inactive).

Turning to `CCCCCCCCCCCCCCCCOP(=O)([O-])OCC[N+](C)(C)C`, the log2 fold change growth was 0.528 (inactive).

Consider `Nc1nc2ccc(-c3cncc(Oc4ccc(F)cc4)c3)cc2[nH]1`, for which the log2 fold change growth is 0.264 (inactive).
